Shown are actives, neighbours in structure and some others; about 7.3% of the full set was active somewhere.
HCMV antiviral: human cytomegalovirus inhibition. HFF cells, HCMV-luciferase reporter, 72 h; stronger effect = lower value. activity change, negative = inhibition, % at 57.5 µM. actives 4.5% (n = 410,000); in the data active = activity change below about -60%; inconclusive = no clear call, values can overlap the other calls; inactive = above about -39%
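Two compound doses tested in HFFs infected with HCMV-luciferase, MOI 1 PFU/cell, 72 h at 37C. Lysate luminescence read with OneGlo; data normalized against buffer-only and 10uM Salinomycin inhibitor controls.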
HCV inhibitor: inhibitors of hepatitis C virus infection | Huh7.5.1 HCVcc-Cre infection, luciferase reporter, 44 h | Potency, µM (titrated, usually from 41.8 µM), most hits filed as inhibitors | actives 3.4% (n = 340,000) | AID 651820; active = well fitted inhibition curve with a large enough effect; inconclusive = small, poorly fitted or top-dose-only effect, or another doubt; inactive = no such curve, though single readings can be large or run the other way
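Cells seeded at 1,000/well and cultured 4 h, then compounds added followed by HCVcc-Cre virus (~0.5 moi). After 44 h further culture, luciferase substrate was added, plates held 15 min at room temperature, and luminescence read for 15 sec.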
VACV Venus inh: vaccinia inhibition (Venus reporter); Vaccinia virus Venus reporter expression, fluorescence; actives 0.46% (n = 330,000); Potency, µM (highest dose often 36.5 µM), actives largely listed as inhibitors; calls by dose curve; tested in A549 cells; also: nearly all actives have a fitted effect of over 30% in size
FMDV antiviral: blocks foot and mouth disease virus | FMDV antiviral cell-based qHTS | Potency, µM (doses to about 57.9 µM), most hits filed as inhibitors | actives 1.2% (n = 410,000) | AID 1159524; calls by dose curve; tested in HEK293T cells; also: read-out not given here; nearly all actives have a fitted effect of over 45% in size
VACV mCherry inh: vaccinia inhibition (mCherry reporter). actives 0.63% (n = 310,000). Potency, µM (highest dose often 36.5 µM), usual class: inhibitors. Vaccinia virus mCherry reporter infection, fluorescence; calls by dose curve; tested in A549 cells; also: nearly all actives have a fitted effect of over 35% in size
Numbers stand for hits; n = inactive; u = inconclusive; x = no result shown; + = active, no number; ! = repeats disagree; [ ] = remark or other dose.

SMILES	HCMV antiviral	HCV inhibitor	VACV Venus inh	FMDV antiviral	VACV mCherry inh
O=C(COc1ccc(F)cc1)OCc1cc(=O)n2nc(C3CCCCC3)sc2n1	n	x	n	n	n
Cc1cccc(N2CCN(C(=O)C3CCN(S(=O)(=O)N4CCOCC4)CC3)CC2)c1C	n	10µM	x	u	x
Cc1ccc2nc(-c3ccc(Br)cc3)cc(C(=O)NCC3CCCO3)c2c1 (stereo unspecified)	-100.5	x	n	n	n
CCC(C)Sc1cccc(-c2nc3cnccn3c2NC2CCCCC2)c1 (stereo unspecified)	n	u	u	n	u
CCc1ccc(Nc2n[n+](-c3ccccc3)c(-c3ccc(N(CC)CC)cc3)s2)cc1	-93.1	11.2µM	11.2µM	u	u
Cc1cc(C)n(-c2ccc(C(=O)Nc3ccc4c(c3)OCO4)cc2)n1	n	u	n	n	x
COc1ccc(C2=NN(C(=O)CCC(=O)O)C(c3ccc(OC)c(OC)c3)C2)cc1 (stereo unspecified)	-102.5	n	n	n	n
CC(=O)Nc1ccc(NC(=O)C2(c3cccs3)CCOCC2)cc1	+	x	n	n	n
Cn1cccc1-c1cc2n(n1)CCC(=O)N2CC(=O)Nc1ccc(F)cc1Cl	n	x	n	n	n
COc1cc(-c2ccc(C)cc2)cc2c1OCCN(C(=O)CCn1ccc(C)n1)C2	x	x	n	n	n
Oc1ccc(NC(=S)Nc2ccccc2)cc1	u	n	n	n	u
Cc1ccc(C)c(NC(=O)CSc2c3c(nc4ccc(Cl)cc24)CCCC3)c1	-74	x	n	n	n
O=[N+]([O-])c1ccc(NNC(=S)Nc2ccc(F)cc2)cc1	-99	u	u	n	u
NC(=O)Nn1c(CCC(=O)O)ccc1-c1ccc(F)cc1	-93	n	x	n	x
CCOC(=O)Cc1ccc(NC(=O)NC(C)c2c(-n3cccc3)sc(C)c2C)cc1 (stereo unspecified)	n	x	n	n	n
O=C(Cc1ccccc1F)Nc1cc(S(=O)(=O)N2CCCC2)ccc1Cl	u	n	x	n	x
Cc1ccc(C)c(NC(=O)c2cc(-c3cc(C)c(C)cc3O)n[nH]2)c1	-78	u	x	n	x
Nc1cc(C(=O)OCC(=O)N2CCC(Cc3ccccc3)CC2)ccc1Cl	-64.6	n	x	n	x
CN1c2ccccc2C(C)(C)C12CC(c1ccc(S(=O)(=O)N3CCCCC3)cc1)=NO2 (stereo unspecified)	-70.3	n	n	n	n
COC(=O)c1sccc1S(=O)(=O)N(CC(=O)NCc1ccc(F)cc1)c1ccc(Cl)cc1	n	x	n	n	n
CN(C)c1ncc2nc(-c3cn(C)c4ccccc34)c(=O)n(C[C@H]3CCCO3)c2n1	x	x	x	n	x
Cc1ccc(C)c(NC(=O)Cn2cc(S(=O)(=O)c3ccc(F)cc3)c(=O)c3cc(F)ccc32)c1	n	x	n	n	n
C#CC(=O)N(c1cc(OC)ccc1OC)C(C(=O)NC1CCCC1)c1cccs1 (stereo unspecified)	x	x	10µM	u	11.2µM
COc1cc2c(cc1OC)CN(C(=O)c1nn(Cc3ccccc3)c(=O)c3ccccc13)CC2	u	10µM	u	n	u
Cc1ccc(S(=O)(=O)C(CNC(=O)Cc2ccc(Cl)cc2)c2cccs2)cc1 (stereo unspecified)	n	x	n	n	n
SMILES	HCMV antiviral	HCV inhibitor	VACV Venus inh	FMDV antiviral	VACV mCherry inh
COC(=O)C(N)(c1ccccc1)C(Nc1cccc(OC)c1)c1ccccc1 (stereo unspecified)	n	x	x	x	x
CC[C@H](C)[C@@H]1NC(=O)[C@@H](CC(C)C)NC(=O)[C@H](C(C)C)NC(=O)[C@H]2CSSC[C@H](NC1=O)C(=O)N2	-106	x	4.5µM	6.3µM	5µM
CCOc1cccc(C(=O)Nc2nc(-c3ccc(S(=O)(=O)N4CCOCC4)cc3)cs2)c1	n	n	n	17.8µM	x
COC(=O)c1ccc(OCC(=O)c2ccc(O)cc2O)cc1	-61	n	x	n	x
CCN(CC)C(=O)C1CCN(S(=O)(=O)c2ccc3oc4ccccc4c3c2)CC1	-70	u	u	x	n
O=C1C2C3C=CC(C4CC34)C2C(=O)N1/N=C/c1ccc([N+](=O)[O-])o1 (stereo unspecified)	u	11µM	n	u	n
COC(=O)c1cc2sccc2n1Cc1nc(-c2ccc(OC)cc2)oc1C	-61	n	n	x	n
O=C(CSc1nc(-c2ccccc2)cc(C(F)(F)F)n1)NCc1ccco1	n	u	n	x	n
CCC(C)(C)C(=O)O[C@@H]1C[C@@H](C)C=C2C=C[C@H](C)[C@H](CC[C@@H]3C[C@@H](O)CC(=O)O3)[C@H]21	x	x	x	n	x
O=C(Nc1ccc(Oc2ccccc2)nc1)C1CCN(Cc2ccccc2)CC1	n	u	x	n	x
NC(N)=N/N=C/c1ccccc1Cl	n	n	n	n	u
Cc1ccc(S(=O)(=O)c2nc(Nc3ccccc3)sc2Cl)cc1	-74	11µM	x	u	x
Cc1ccc(S(=O)(=O)N/N=C\c2ccc([N+](=O)[O-])o2)cc1C	n	n	n	n	n
O=C(Nc1cccc(S(=O)(=O)NC2=NCCCCC2)c1)c1ccc(Cl)cc1	-68	u	n	u	n
CN(Cc1ccco1)C(=O)c1ccc2c(c1)N(Cc1ccccc1F)C(=O)c1ccccc1S2	n	x	n	n	n
CC(=O)N1CCC(N(Cc2ccc(C)o2)C(=O)Nc2cccc(C(F)(F)F)c2)CC1	n	x	n	n	n
COc1cc(/C=C/C(=O)OCC(=O)N2CCC(C)CC2)ccc1O	n	n	n	n	n
CC(C)CNC(=O)Cn1c(=O)c2c(ncn2CC(C)C)n(Cc2ccccc2)c1=O	-67	11µM	n	n	n
COc1ccc(CNC(=O)C(=O)NCC(c2cccs2)S(=O)(=O)c2ccc(C)cc2)cc1 (stereo unspecified)	n	x	n	u	n
COc1ccc(-c2csc(NC(=O)C3CCCCN3S(=O)(=O)c3ccccc3)n2)cc1 (stereo unspecified)	-67.6	u	u	n	x
CC1(C)C(C=C(Cl)Cl)C1C(=O)Nc1ccc([N+](=O)[O-])cc1 (stereo unspecified)	-95.6	u	17.8µM	u	u
COCCCNC(=O)C[C@H]1C[C@@]2(C(=O)OC)C(=C[C@H](C3CCCC3)O[C@@H]2C)N(Cc2ccccc2)C1=O	n	x	x	x	x
O=c1cc(-c2ccccc2)nc(Cc2c(Cl)cccc2Cl)[nH]1	n	n	n	n	u
COc1cnc(-c2ccccc2)nc1Sc1ccccc1	n	13µM	n	n	n
CCOC(=O)CSc1nnc(-c2ccccc2NC(=O)c2ccccc2)o1	n	n	n	x	n

High-throughput results from PubChem.
